According to PubChem BioAssay (NCI):
Compounds without any hit were thinned out: in the full panel of roughly 79,000, 15% have a hit. Active and inactive are the calls of the source. No stated cut-off is given here; in the data, active means growth inhibition above about 70%; inactive means the rest.

Legend:
[1] = NCI Yeast Anticancer Drug Screen. Data for the rad50 strain (AID 155);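 further: 0% = growth of vehicle-only cultures of the same strain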; settings: S. cerevisiae rad50 strain growth inhibition, active compounds read high
How it was run: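 Cells are treated with compound, grown, and their growth is then scored against vehicle-only cultures of the same repair-deficient yeast strain.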

[2] = NCI Yeast Anticancer Drug Screen. Data for the mec2-1 strain (AID 157); settings: S. cerevisiae mec2-1 strain, active compounds read high
How it was run: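 Using mec2-1 yeast: add compound, measure growth, express inhibition versus vehicle-treated cultures.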

[3] = NCI Yeast Anticancer Drug Screen. Data for the sgs1 mgt1 strain (AID 161);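 further: 0% = growth of cultures given vehicle only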; settings: S. cerevisiae sgs1 mgt1 strain, active compounds read high
How it was run: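 This yeast growth screen uses a strain with defined DNA-repair lesions; compound-treated growth is compared with vehicle-treated growth.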

[4] = NCI Yeast Anticancer Drug Screen. Data for the cln2 rad14 strain (AID 165);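 further: 0% = growth equal to vehicle treated cultures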; settings: S. cerevisiae cln2 rad14 strain, active compounds read high
How it was run: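 Yeast strain cln2 rad14, bearing defects in cell cycle control and DNA repair, serves as the test system; values reflect growth inhibition compared with vehicle.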

[5] = NCI Yeast Anticancer Drug Screen. Data for the bub3 strain (AID 167); settings: S. cerevisiae bub3 mutant strain, active compounds read high
How it was run: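 Part of a panel of yeast mutants defective in DNA damage repair or cell cycle regulation. Each strain is grown with compound, and inhibition is calculated relative to solvent-treated cultures.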

[6] = NCI Yeast Anticancer Drug Screen. Data for the mlh1 rad18 strain (AID 175); settings: S. cerevisiae mlh1 rad18 strain growth inhibition, active compounds read high
How it was run: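 Steps: expose repair-defective yeast to compound; measure growth; express inhibition against vehicle-treated controls.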

[7] = at 5.0 µM (retest, dose inferred, filed as 0.5)
[8] = at 50.0 µM (retest, dose inferred, filed as 5.0)

Measured: growth inhibition

CCCCCCCCCCCCCC1OC(=O)C(C)=C1C(=O)O (stereo not given)
inactive: [1]; [7] -10% | [1]; [8] 50% | [2]; [7] -7% | [2]; at 50.0 µM 26.9% | [3]; [7] -2% | [3]; [8] 60% | [3]; at 50.0 µM 47.5% | [4]; [7] -65% | [4]; [8] 59% | [4]; at 50.0 µM 10.6% | [5]; [7] -17% | [5]; [8] -25% | [5]; at 50.0 µM 27.4% | [6]; [7] -10% | [6]; at 50.0 µM 61.9%
active: [1]; at 50.0 µM 72.6% | [2]; [8] 73% | [6]; [8] 74%

COc1cccc2c1C(=O)c1c(O)c3c(c(O)c1C2=O)C[C@@](O)(/C(C)=N/NS(C)(=O)=O)C[C@@H]3OC1CC(N)C(O)C(C)O1 (stereo not given in full)
active: [1]; [8] 94% | [1]; at 50.0 µM 95.2% | [2]; [8] 80% | [2]; at 50.0 µM 81.3% | [3]; [8] 77% | [3]; at 50.0 µM 94.2% | [4]; at 50.0 µM 70% | [5]; [8] 91% | [5]; at 50.0 µM 90.5% | [6]; [8] 89% | [6]; at 50.0 µM 91.6%
inactive: [1]; [7] 42% | [2]; [7] 18% | [3]; [7] 12% | [4]; [7] 15% | [4]; [8] 52% | [5]; [7] 12% | [6]; [7] 14%

O=C(CCCN1CCC(C(O)c2ccc(F)cc2)CC1)c1ccc(F)cc1 (stereo not given)
active: [1]; [8] 86% | [1]; at 50.0 µM 71.5% | [2]; [8] 78% | [3]; [8] 95% | [3]; at 50.0 µM 79.8% | [4]; [8] 87% | [5]; [8] 97% | [5]; at 50.0 µM 75.8% | [6]; [8] 89%
inactive: [1]; [7] 37% | [2]; [7] 33% | [2]; at 50.0 µM 69.5% | [3]; [7] 47% | [4]; [7] 47% | [4]; at 50.0 µM 68% | [5]; [7] 53% | [6]; [7] 62% | [6]; at 50.0 µM 68.5%

[Cl][Pt+2][Cl].[NH-]c1cc2ccccc2cc1[NH-]
inactive: [1]; [7] 2% | [1]; [8] 0% | [1]; at 50.0 µM 64.5% | [2]; [7] -34% | [2]; [8] 16% | [2]; at 50.0 µM 51.4% | [3]; [7] 0% | [3]; [8] 1% | [3]; at 50.0 µM 69.2% | [4]; [7] 1% | [4]; [8] 17% | [4]; at 50.0 µM 45% | [5]; [7] 0% | [5]; [8] 14% | [5]; at 50.0 µM 20.4% | [6]; [7] 0% | [6]; [8] -24%
active: [6]; at 50.0 µM 76.2%

CC(C)/C(Cl)=N/OC(=O)Nc1ccc(OC(F)(F)F)cc1
inactive: [1]; [7] 2% | [2]; [7] -30% | [3]; [7] 39% | [4]; [7] -7% | [5]; [7] -27% | [6]; [7] -7%
active: [1]; [8] 98% | [1]; at 50.0 µM 81% | [2]; [8] 98% | [2]; at 50.0 µM 88.3% | [3]; [8] 98% | [3]; at 50.0 µM 83.5% | [4]; [8] 97% | [4]; at 50.0 µM 76.2% | [5]; [8] 98% | [5]; at 50.0 µM 85.5% | [6]; [8] 97% | [6]; at 50.0 µM 77.1%
